Reference: ChEMBL document CHEMBL4513216, “Probing the Open Global Health Chemical Diversity Library for Multistage-Active Starting Points for Next-Generation Antimalarials” (ACS Infect Dis, 2020)
About 2,100 (3.2%) of roughly 65,000 compounds showed an effect of 50% or more. The median lay at about -52%. The sample as a whole holds a higher share of strong results than the screen did.

tested on: Plasmodium falciparum; assay: Screen against P. falciparum Asexual Blood Stage (ABS), at 5uM; assay type: functional, Dd2; conditions: tested at 5 uM

Going from `Cc1cnc(C(=O)N2C[C@H]3CN(Cc4cccnc4)C[C@H]3C2)cn1` to `COCCO[C@@H]1C[C@H]2CN(C(=O)c3cccnc3)CCN2C1`, the INHIBITION falls from -8.02% to -84.1%.

First: CN(C)CCN(Cc1cccnc1)C(=O)c1ccn(-c2ccccc2)n1
Second: Cc1ccccc1CNC(Cn1cncn1)c1ccccc1 (stereo unspecified)
The INHIBITION of the first is higher: 87.4% for the first, -47.8% for the second.

First: CCCN1CCN(C(=O)Cc2nc(-c3ccco3)oc2C)CC1
Second: CCCN1CCC(NC(=O)c2ccc(F)cc2I)CC1
The INHIBITION of the first is lower: -36.9% for the first, 71.1% for the second.

Going from `COc1cccc(C2=CCN(CCN3CCCC3=O)CC2)c1` to `CC(NC(=O)CN1CCCC1=O)c1ccc(Cl)s1` (stereo unspecified), the INHIBITION falls from 12.8% to -3.71%.

Compared with `Cc1nc(CCN)cc(N2CCC(O)(c3ccc(Cl)cc3)CC2)n1`, `Cc1nc(CN)cc(N2CCC(O)(c3ccc(Cl)cc3)CC2)n1` is lower in INHIBITION: 91.7% for the first, 72.2% for the second.

Compared with `CN1[C@@H](C(=O)NCC2CC2)C[C@@H]2CN(c3ncccn3)C[C@@H]21`, `c1ccc(CN2CCCC[C@H]3CN(c4ncccn4)C[C@H]32)cc1` is lower in INHIBITION: 13.9% for the first, 3.59% for the second.

Going from `c1ccc(O[C@@H]2CC[C@H]3[C@H]2OCCN3CC2CCOCC2)nc1` to `c1ccc(O[C@H]2CC[C@H]3[C@H]2OCCN3Cc2nccs2)nc1`, the INHIBITION rises from -83.6% to -64.9%.

First: CC(C)C[C@H](N)COc1cccc(F)c1Oc1cccc(Cl)c1
Second: CC(C)C[C@H](N)COc1cccc(F)c1Oc1ccc(Cl)cc1
The INHIBITION of the first is lower: 85.5% for the first, 86.5% for the second.

Compared with `CC(C)C[C@H](N)COc1cccc(F)c1Oc1ccccc1`, `CCC(NCc1cccc(Cl)c1)c1ccccc1OCC(=O)NC` (stereo unspecified) is higher in INHIBITION: 70.9% for the first, 82.8% for the second.

Compared with `c1ccc(CO[C@@H]2C[C@H]3CN(c4ncccn4)CCN3C2)nc1`, `CC1CN(C)CCN1C(=O)COc1cccc(Oc2ccccn2)c1` (stereo unspecified) is lower in INHIBITION: -38.6% for the first, -65.8% for the second.

First: c1cc(CN2CCOC3(CCCC3)C2)no1
Second: Cc1noc(C)c1CN1CCOC2(CCCN(c3nccs3)C2)C1 (stereo unspecified)
The INHIBITION of the first is lower: -101% for the first, -36.8% for the second.

Going from `O=C1CSC(c2ccsc2)c2sccc2N1` (stereo unspecified) to `Cc1ccc(CN2CC[C@H]3NC(=O)CC[C@@H]32)o1`, the INHIBITION falls from -15.7% to -34.6%.

First: Cc1ccc(N2CCO[C@H]3CN(Cc4cccs4)C[C@H]32)nn1
Second: COCCN1CCO[C@H]2CN(Cc3cccc(C)n3)C[C@H]21
The INHIBITION of the first is higher: -11.3% for the first, -18.3% for the second.

Compared with `COCCn1cc(C(=O)Nc2nc3c(s2)CCC3)c2ccccc21`, `CCCn1cc(C(=O)NCCS(N)(=O)=O)c2ccccc21` is higher in INHIBITION: -78.7% for the first, -25.6% for the second.

Compared with `O=C(CN1CCCC(c2ccn[nH]2)C1)Nc1nc2c(s1)CCC2` (stereo unspecified), `O=C(CN1CCCC(c2ccn[nH]2)C1)Nc1nc2c(s1)CCCC2` (stereo unspecified) is lower in INHIBITION: 89.2% for the first, 86.1% for the second.

First: Cc1cc(C2CCCN(CC(=O)Nc3nc4c(s3)CCC4)C2)n[nH]1 (stereo unspecified)
Second: Cc1cc(C(C)NCCN2CCC(N(C)C)CC2)c(C)s1 (stereo unspecified)
The INHIBITION of the first is higher: 86.9% for the first, 81.6% for the second.

Compared with `CCCOc1cc(Cl)c(CN2CCNC(C(=O)NC3CC3)C2)cc1OC` (stereo unspecified), `CN(C)CCCn1ccnc1C1CCCN(c2ncc(Cl)cc2F)C1` (stereo unspecified) is higher in INHIBITION: 75.4% for the first, 84.4% for the second.

Compared with `O=C(c1ccc(Cn2ccccc2=O)o1)N1CCC2(CC1)OCCO2`, `CCc1nc(-c2ccc(C(=O)N3CCC4(CC3)OCCO4)cc2)no1` is lower in INHIBITION: 1.12% for the first, -52.5% for the second.

Compared with `CC(C)Cc1ncc2c(n1)CN(C(=O)c1ccc(CN3CCCC3)o1)C2`, `CSc1ccc(-c2nc(CN3CCC(CN)C3)c(C)o2)cc1` (stereo unspecified) is higher in INHIBITION: 70.3% for the first, 83.05% for the second.

Compared with `CCCn1cc(C(=O)NCCCC(N)=O)c2ccccc21`, `Cc1ccc(C(C)NCc2cn(CCC(N)=O)c3ccccc23)cc1C` (stereo unspecified) is higher in INHIBITION: -75% for the first, 82.8% for the second.

Compared with `CC(C)CNC(=O)N1C[C@@H]2CCCN[C@@H]2C1`, `CNC(=O)[C@H]1C[C@@H]2CN(Cc3cccnc3OC)C[C@@H]2N1C(C)C` is higher in INHIBITION: -5.1% for the first, 21.8% for the second.

First: COCCN1CCOCC12CCN(C(=O)c1ccncc1)CC2
Second: Cc1ccc2nc(C)cc(C(=O)N[C@H]3COC[C@@H]3N3CCOCC3)c2c1
The INHIBITION of the first is higher: -98.9% for the first, -169% for the second.

First: FC(F)(F)c1ccc2nc([C@H]3CCN(C4CCCCC4)C3)[nH]c2c1
Second: CN1[C@@H]2CC[C@H]1CN(c1cc(Sc3cccs3)nc(N)n1)CC2
The INHIBITION of the first is higher: 83.6% for the first, 19.3% for the second.

First: Cc1ccc2c(CC(=O)N3C[C@@H](O)[C@H](N(C)C)C3)coc2c1
Second: Cc1cc(C(=O)N[C@H]2COC[C@@H]2N2CCOCC2)c2ccc(F)cc2n1
The INHIBITION of the first is higher: 9.22% for the first, -31.3% for the second.

Compared with `CC(Cc1ccccc1Cl)NC(=O)Nc1cnn(CC(N)=O)c1` (stereo unspecified), `CC(Cc1cccc(Cl)c1)NC(=O)NCc1ncnn1C` (stereo unspecified) is lower in INHIBITION: -20.1% for the first, -104% for the second.

Going from `CCC(NCc1ccccc1C)c1ccccc1OCC(=O)NC` (stereo unspecified) to `CCC(NCc1ccccc1Cl)c1ccccc1OCC(=O)NC` (stereo unspecified), the INHIBITION falls from 80% to 74.7%.

Going from `COCC(=O)NC(C)Cc1cccc(Cl)c1` (stereo unspecified) to `CC(Cn1cccn1)NCc1ccc(Cl)s1` (stereo unspecified), the INHIBITION falls from -14.8% to -30.2%.

First: Clc1ccccc1CNC(Cn1cncn1)c1ccccc1 (stereo unspecified)
Second: CC(NCCN1CCC(N(C)C)CC1)c1ccc(Cl)s1 (stereo unspecified)
The INHIBITION of the first is lower: -8.41% for the first, 75.4% for the second.

First: Cc1cc(NC2CC3(CCN(Cc4ncccc4F)C3)C2)ncn1 (stereo unspecified)
Second: Cc1cc(CN2CC[C@]3(C[C@@H](OCC(=O)N(C)C)CO3)C2)no1
The INHIBITION of the first is higher: -37.1% for the first, -93% for the second.

Compared with `CCc1c(C)[nH]c(C2(N)CCCC2)nc1=O`, `CCn1cc(CN2CCCCC2CCn2ccnc2C)cc1C#N` (stereo unspecified) is higher in INHIBITION: -43.5% for the first, 78.2% for the second.

First: CN1CCCC(Cc2cncc(Br)c2)CC1 (stereo unspecified)
Second: Cc1cc(Br)cnc1NCCN1CCC(N(C)C)CC1
The INHIBITION of the first is lower: -65% for the first, 89.1% for the second.

First: CCn1ccnc1CN1CCN(C(C)C)CC1C (stereo unspecified)
Second: Cc1cc(CC(=O)N2CCN(CC3CC3)[C@@H]3CS(=O)(=O)C[C@@H]32)ccc1F
The INHIBITION of the first is higher: -35.9% for the first, -75.7% for the second.

Going from `O=C(c1cc2cc(F)ccc2[nH]1)N1CCC(Nc2ccc(F)cc2)CC1` to `CO[C@H]1CNC[C@@H]1NC(=O)c1cc(C)nc2c(C)cc(C)cc12`, the INHIBITION rises from -1.01% to 75.1%.
